The values below come from PubChem BioAssay (Tox21).

Inconclusive results are not listed. Calls of active or inactive are those of the source. Unless noted, calls follow the shape of the dose curve; as a rule, active = well fitted curve in the direction sought with a large enough effect in the repeat runs; inconclusive = weak or mixed curves; inactive = no such curve, though single readings can be large; an effect the other way counts as inactive or inconclusive.

Assay [1] is described as follows: qHTS assay to identify small molecule antagonists of the glucocorticoid receptor (GR) signaling pathway - cell viability counter screen (AID 720693). Also: nearly all actives have a fitted effect of over 55% in size.
A short description of assay [2]: qHTS assay for identifying genotoxic compounds that show differential cytotoxicity against isogenic chicken DT40 cell lines with known DNA damage response pathways - wild type cell line (AID 743012). Also: nearly all actives have a fitted effect of over 60% in size. Also: potency is read from the fitted curve at half-maximal effect. In short, it runs like this: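 Parental DNA repair-proficient DT40 cells, 300 per well, were pre-incubated ~0.5 h at 37 C/5% CO2, pin-dosed with compounds in DMSO, then incubated 40 h. Viability was read as CellTiter-Glo luminescence after 30 min at room temperature.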

Assay [3] in a line: qHTS assay for identifying genotoxic compounds that show differential cytotoxicity against isogenic chicken DT40 cell lines with known DNA damage response pathways - Rev3 mutant cell line (AID 743014). Also: nearly all actives have a fitted effect of over 55% in size. Also: potency is read from the fitted curve at half-maximal effect.
The nature of assay [4]: qHTS assay for identifying genotoxic compounds that show differential cytotoxicity against isogenic chicken DT40 cell lines with known DNA damage response pathways - Rad54/Ku70 mutant cell line (AID 743015). Also: nearly all actives have a fitted effect of over 60% in size. Also: potency is read from the fitted curve at half-maximal effect.
The nature of assay [5]: qHTS assay to identify small molecule antagonists of the androgen receptor (AR) signaling pathway - cell viability counter screen (AID 743033; also: nearly all actives have a fitted effect of over 45% in size).
Assay [6] deals with Androgen receptor (Homo sapiens) (UniProt P10275). Briefly: qHTS assay to identify small molecule antagonists of the androgen receptor (AR) signaling pathway (AID 743035; active = well fitted inhibition curve with a large enough effect in the signal ratio in the repeat runs, not every such curve was filed as active; the % refers to the signal ratio). Summed up:
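HEK293 cells stably carrying a UAS-driven beta-lactamase reporter (AR-UAS-bla GripTite) were plated for 4 h at 37C, then given compound and the agonist R1881 and incubated 16 h. Reporter activity was read by LiveBLAzer B/G FRET fluorescence after 2 h at room temperature.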

The target is the same in assay [7]. Put plainly: qHTS assay to identify small molecule agonists of the androgen receptor (AR) signaling pathway (AID 743036; active = well fitted activation curve with a large enough effect in the signal ratio in the repeat runs, with a control signal flat, not every such curve was filed as active; the % refers to the signal ratio). In short, it runs like this:
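In this Tox21 qHTS, 2,000 HEK293 AR-bla cells per well were incubated with compounds for 16 h at 37C and 5% CO2. Fluorescence intensity was recorded 2 h after adding LiveBLAzer B/G FRET substrate at room temperature.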

For assay [8] the target is unchanged. Briefly: qHTS assay to identify small molecule agonists of the androgen receptor (AR) signaling pathway using the MDA cell line (AID 743040; also: nearly all actives have a fitted effect of over 20% in size). Summed up:
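MDA-kb2 breast carcinoma cells stably carrying an MMTV-driven luciferase reporter (AR- and GR-responsive) were seeded and held 5 h at 37C, 0% CO2, then exposed to compounds in DMSO for 16 h. Luminescence was read 30 min after ONE-Glo addition.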

Assay [9] in a line: qHTS assay to identify small molecule antagonists of the androgen receptor (AR) signaling pathway using the MDA cell line - cell viability counter screen (AID 743041; also: nearly all actives have a fitted effect of over 45% in size). Summed up:
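MDA-kb2 AR-luc human breast carcinoma cells (MMTV-luciferase, AR/GR responsive) were treated with compounds plus R1881 agonist for 16 h at 37 °C. Viability was read as CellTiter-Fluor fluorescence in the same wells as the reporter assay.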

Assay [10] deals with Androgen receptor (Homo sapiens) (UniProt P10275). Put plainly: qHTS assay to identify small molecule antagonists of the androgen receptor (AR) signaling pathway using the MDA cell line (AID 743042; also: nearly all actives have a fitted effect of over 55% in size). Summed up: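 MDA-kb2 cells (human breast carcinoma, stably carrying an MMTV-luciferase reporter responsive to AR and GR) were plated at 3,000 cells/well and preincubated 5 hr at 37C, then given compound plus R1881 agonist for 16 h. ONE-Glo luminescence was read.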
Chain of Androgen receptor (Homo sapiens) (P10275 whole entry, looked up): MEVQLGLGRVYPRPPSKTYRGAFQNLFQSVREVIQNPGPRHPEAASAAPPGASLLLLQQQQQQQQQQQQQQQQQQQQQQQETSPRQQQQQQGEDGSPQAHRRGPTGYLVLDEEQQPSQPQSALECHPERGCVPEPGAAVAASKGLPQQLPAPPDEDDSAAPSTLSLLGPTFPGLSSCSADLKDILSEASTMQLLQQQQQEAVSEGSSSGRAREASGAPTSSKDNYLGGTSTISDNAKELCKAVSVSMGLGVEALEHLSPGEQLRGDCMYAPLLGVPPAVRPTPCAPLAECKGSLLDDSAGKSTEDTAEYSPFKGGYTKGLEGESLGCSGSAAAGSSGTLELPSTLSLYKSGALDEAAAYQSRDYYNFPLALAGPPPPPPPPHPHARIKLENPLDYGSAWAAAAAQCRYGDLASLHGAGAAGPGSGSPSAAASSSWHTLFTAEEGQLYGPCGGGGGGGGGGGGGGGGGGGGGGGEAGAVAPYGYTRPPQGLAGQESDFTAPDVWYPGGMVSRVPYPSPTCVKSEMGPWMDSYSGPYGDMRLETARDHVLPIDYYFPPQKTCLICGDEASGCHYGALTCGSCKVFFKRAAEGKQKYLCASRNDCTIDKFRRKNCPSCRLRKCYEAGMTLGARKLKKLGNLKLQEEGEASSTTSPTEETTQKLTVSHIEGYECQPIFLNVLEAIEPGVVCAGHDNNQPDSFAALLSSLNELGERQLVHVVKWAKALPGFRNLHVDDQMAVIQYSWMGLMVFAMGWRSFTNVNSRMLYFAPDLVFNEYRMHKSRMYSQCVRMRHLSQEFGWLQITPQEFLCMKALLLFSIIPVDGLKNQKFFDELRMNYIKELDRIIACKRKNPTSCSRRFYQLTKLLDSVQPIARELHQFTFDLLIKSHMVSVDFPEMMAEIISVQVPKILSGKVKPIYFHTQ

A short description of assay [11]: qHTS assay to identify small molecule antagonists of the thyroid receptor (TR) signaling pathway - cell viability counter screen (AID 743064). Also: nearly all actives have a fitted effect of over 50% in size. In short, it runs like this: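 Counter screen for cytotoxicity: compound plus T3 (1 nM final) on GH3.TRE-Luc cells, 23.5 h at 37 °C, then fluorescence viability readout with CellTiter-Fluor.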
Assay [12] is described as follows: qHTS assay to identify small molecule antagonists of the thyroid receptor (TR) signaling pathway (AID 743065). Also: series mostly up to about 70 µM; nearly all actives have a fitted effect of over 55% in size. Summed up: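 GH3.TRE-Luc rat pituitary cells carrying two TR response elements driving luciferase were plated for 4 h, given compound plus 1 nM T3 (final), and incubated 23.5 h at 37 C. ONE-Glo luminescence measured reporter inhibition; CellTiter-Fluor fluorescence tracked cytotoxicity.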

For assay [13], the system named is thyroid hormone receptor (rat, GH3 cells). Briefly: qHTS assay to identify small molecule agonists of the thyroid receptor (TR) signaling pathway (AID 743066; calls by dose curve).
The target in assay [14] is Estrogen receptor (Homo sapiens) (UniProt P03372). Put plainly: qHTS assay to identify small molecule antagonists of the estrogen receptor alpha (ER-alpha) signaling pathway (AID 743069; active = well fitted curve in the direction sought with a large enough effect in the signal ratio in the repeat runs, not every such curve was filed as active; the % refers to the signal ratio). Summed up:
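HEK293 cells stably carrying an ER-alpha-UAS-bla beta-lactamase reporter were pre-cultured overnight in 2% charcoal-stripped FBS medium. Test compounds in DMSO were added together with 17beta-estradiol for 18 hr at 37C. Read-out was fluorescence after 2 hr with LiveBLAzer B/G FRET substrate at room temperature.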

The nature of assay [15]: qHTS assay to identify small molecule antagonists of the estrogen receptor alpha (ER-alpha) signaling pathway - cell viability counter screen (AID 743074; calls by dose curve; also: nearly all actives have a fitted effect of over 45% in size).
Assay [16] has as its target Estrogen receptor (Homo sapiens) (UniProt P03372). Briefly: qHTS assay to identify small molecule agonists of the estrogen receptor alpha (ER-alpha) signaling pathway (AID 743075; calls by dose curve).
Assay [17] shares this target. Briefly: qHTS assay to identify small molecule agonists of the estrogen receptor alpha (ER-alpha) signaling pathway using the BG1 cell line (AID 743079). Also: nearly all actives have a fitted effect of over 20% in size.
The nature of assay [18]: qHTS assay to identify small molecule antagonists of the estrogen receptor alpha (ER-alpha) signaling pathway using the BG1 cell line (AID 743080; calls by dose curve;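 also: BG1 cells stimulated with 17beta-estradiol alongside compound; series mostly up to about 70 µM; nearly all actives have a fitted effect of over 25% in size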). In short, it runs like this:
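Readout is ONE-Glo luminescence, taken 30 min at room temperature after reagent addition, preceded by a CellTiter-Fluor viability read; BG1-Luc-4E2 cells had received compound and 17beta-estradiol for 21.5 h at 37 C.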

The nature of assay [19]: qHTS assay to identify small molecule antagonists of the estrogen receptor alpha (ER-alpha) signaling pathway using the BG1 cell line - cell viability counter screen (AID 743081).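 Also: compound given together with 17beta-estradiol as the ER stimulus; series mostly up to about 70 µM; nearly all actives have a fitted effect of over 45% in size.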
The target of a further assay is Aromatase (Homo sapiens) (UniProt P11511). Put plainly: qHTS assay to identify aromatase inhibitors (AID 743083).
Chain of Aromatase (Homo sapiens) (P11511 whole entry, looked up): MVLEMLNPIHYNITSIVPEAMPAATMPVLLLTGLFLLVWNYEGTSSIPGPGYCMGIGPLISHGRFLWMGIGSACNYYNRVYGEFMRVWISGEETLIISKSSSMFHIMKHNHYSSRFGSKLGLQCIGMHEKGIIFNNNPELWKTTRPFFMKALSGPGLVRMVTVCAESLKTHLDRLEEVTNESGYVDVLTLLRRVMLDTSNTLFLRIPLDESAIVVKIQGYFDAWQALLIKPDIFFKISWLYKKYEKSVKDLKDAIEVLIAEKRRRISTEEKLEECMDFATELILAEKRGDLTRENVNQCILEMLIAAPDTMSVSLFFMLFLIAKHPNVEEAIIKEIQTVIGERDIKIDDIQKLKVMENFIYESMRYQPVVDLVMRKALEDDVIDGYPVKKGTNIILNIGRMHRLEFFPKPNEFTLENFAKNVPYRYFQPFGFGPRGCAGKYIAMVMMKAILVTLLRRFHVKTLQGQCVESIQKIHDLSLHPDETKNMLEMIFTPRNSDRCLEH

Chain of Estrogen receptor (Homo sapiens) (P03372 whole entry, looked up): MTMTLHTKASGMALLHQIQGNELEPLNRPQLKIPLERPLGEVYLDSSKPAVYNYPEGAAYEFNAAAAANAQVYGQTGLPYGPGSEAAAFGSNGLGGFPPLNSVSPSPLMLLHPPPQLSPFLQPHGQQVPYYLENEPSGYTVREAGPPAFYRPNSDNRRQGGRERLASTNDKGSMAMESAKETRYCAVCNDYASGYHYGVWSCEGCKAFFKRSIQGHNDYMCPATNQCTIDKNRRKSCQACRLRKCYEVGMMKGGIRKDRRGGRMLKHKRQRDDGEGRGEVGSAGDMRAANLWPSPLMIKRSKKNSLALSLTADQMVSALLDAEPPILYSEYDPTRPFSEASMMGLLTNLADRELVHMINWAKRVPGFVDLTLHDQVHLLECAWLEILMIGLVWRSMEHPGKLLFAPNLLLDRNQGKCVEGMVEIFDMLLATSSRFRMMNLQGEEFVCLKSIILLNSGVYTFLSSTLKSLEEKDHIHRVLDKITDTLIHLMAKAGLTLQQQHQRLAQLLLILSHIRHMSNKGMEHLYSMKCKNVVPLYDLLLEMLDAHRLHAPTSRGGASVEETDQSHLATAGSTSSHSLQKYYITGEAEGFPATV

As to `COCC(=O)Nc1c(I)c(C(=O)NCC(O)CO)c(I)c(C(=O)N(C)CC(O)CO)c1I` (stereo not given), the Potency entry in [1], in assay [2], in assay [3], in [4], in assay [6] and in assay [11] was “inactive” each time. The Potency result in [12], in assay [13], in assay [14], in assay [15], in assay [16] and in [17] was “inactive” each time. The outcome in [5], in assay [7], in assay [8], in [9], in [10] and in assay [18] was inactive. In addition, the compound was called inactive (in [19]; in the assay with Aromatase (Homo sapiens)).

In the case of `OCCCCCCCl`, the Potency result in assay [1], in [2], in assay [3], in [4], in assay [11] and in assay [12] was “inactive” throughout. For the same compound, the Potency result in assay [13], in assay [14], in assay [15] and in assay [16] was “inactive” throughout. For the same compound, the compound was classed as inactive (in assay [5]; in assay [9]; in assay [18]; in [19]; in the assay with Aromatase (Homo sapiens)).

For the compound `CO[Si](CCCCl)(OC)OC`, the Potency result in assay [1], in assay [2], in assay [3], in assay [4], in assay [11] and in [12] was “inactive” throughout. For the same compound, the Potency entry in [13], in [14], in assay [15], in assay [16] and in assay [17] was “inactive” throughout. For the same compound, the outcome (in [5]; in [9]; in assay [18]; in assay [19]; in the assay with Aromatase (Homo sapiens)) was inactive.

As to `COc1cccc2sc(N)nc12`, the Potency result in assay [1], in [2], in [3], in assay [4], in assay [11] and in [12] was “inactive” in each case. Besides, the Potency entry in [13], in assay [14], in assay [15], in assay [16] and in [17] was “inactive” each time. In addition, the call (in [5]; in assay [9]; in assay [10]; in [18]; in assay [19]; with Aromatase (Homo sapiens)) was inactive.

`OC(CCN1CCCCC1)(c1ccccc1)c1ccccc1`: the Potency result in [1], in [6], in [13], in [14], in assay [15] and in assay [16] was “inactive” each time. For the same compound, the Potency result in [17] was “inactive”. Also, the results for the Potency in assay [2], in [3] and in [4] were 13.3 µM (active), 23.7 µM (active) and 21.1 µM (active), respectively. For the same compound, the outcome (in assay [5]; in assay [7]; in assay [8]; in assay [10]; in assay [18]; with Aromatase (Homo sapiens)) was inactive.

Take `CCN1CN(CC)CN(CC)C1`: the Potency result in [1], in assay [2], in [3], in [4], in [11] and in assay [12] was “inactive” in each case. The Potency result in [13], in assay [14], in [15], in assay [16] and in assay [17] was “inactive” throughout. Further, the result (in assay [5]; in [9]; in [18]; in assay [19]; with Aromatase (Homo sapiens)) was inactive.

For the compound `O=c1[nH]c(=O)c2ccccc2o1`, the Potency result in [1], in assay [2], in assay [3], in assay [4], in [11] and in assay [12] was “inactive” in each case. For the same compound, the Potency result in assay [13] and in assay [15] was “inactive” in each case. Further, the compound was called inactive (in [5]; in assay [8]; in [9]; in [10]; in assay [19]; with Aromatase (Homo sapiens)).

As to `O=C(/C=C/c1ccccc1)NCCO`, the Potency result in assay [1], in [2], in assay [3], in [4], in [11] and in assay [12] was “inactive” in each case. For the same compound, the Potency entry in [13], in [14], in assay [15], in assay [16] and in assay [17] was “inactive” in each case. Moreover, the outcome (in assay [5]; in assay [9]; in [18]; in assay [19]; with Aromatase (Homo sapiens)) was inactive.

For `Cn1c(=O)c2c(ncn2CC2OCCO2)n(C)c1=O`, the Potency entry in [1], in assay [2], in assay [3], in [4], in [6] and in assay [11] was “inactive” throughout. Also, the Potency result in [12], in [13] and in assay [15] was “inactive” each time. Also, the compound was classed as inactive (in assay [5]; in assay [7]; in [8]; in [10]; in [19]; in the assay with Aromatase (Homo sapiens)).
